# Test results from PubChem BioAssay (NCATS).
# Results filed as inconclusive are left out. Where a call stands in place of a potency, no number is given. Calls of active or inactive are those of the source. The call rests on the fitted dose curve; in most records, active means well fitted curve in the direction sought with a large enough effect; inconclusive means small, poorly fitted or top-dose-only effect, or another doubt; inactive means no such curve, though single readings can be large; an effect the other way counts as inactive or inconclusive.
# Columns and labels:
# [1] = target: Cytochrome P450 3A4 (Homo sapiens) (UniProt P08684); test: qHTS Assay for Activators of Cytochrome P450 3A4 (AID 885); further: nearly all actives have a fitted effect of over 65% in size
# Summary of the method: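 Human CYP3A4 (20 nM) with Luciferin-PPXE at 25 uM (its KM) in 200 mM KPO4; 10 min compound preincubation, then NADPH regeneration and 60 min reaction at RT. Luciferin read by luminescence; normalized to 57 uM ketoconazole full inhibition.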
# [2] = Confirmation and Secondary Assay for Modulators of Hemoglobin Beta Chain Splicing at IVS2 654 locus (AID 910);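 further: HeLa cells stably carrying EGFP split by mutant beta-globin IVS2-654 intron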
# Summary of the method: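 HeLa cells stably expressing EGFP interrupted by β-globin IVS2-654 intron, seeded overnight in Opti-MEM/2% FCS, then treated 2 days at 37 °C. Restored splicing read as total peak GFP intensity per well by laser scanning cytometry (488 nm excitation, 500–520 nm emission); 500 nM antisense PNA as control.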
# [3] = Confirmation and Secondary Assay for Modulators of Hemoglobin Beta Chain Splicing at IVS2 705 locus (AID 930);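 further: HeLa cells stably expressing the EGFP-705 splicing reporter; GFP fluorescence per well restored by corrected splicing of the IVS2-705 intron in EGFP; series mostly up to about 46 µM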
# Summary of the method: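 HeLa IVS2-705 EGFP reporter cells, 500/well, compound 2 d at 37C; correct splicing yields fluorescent EGFP. Control: 500 nM antisense PNA. Read-out: total peak GFP intensity.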
# [4] = target: Ubiquitin carboxyl-terminal hydrolase 1 (Homo sapiens) (UniProt O94782); test: Inhibitors of USP1/UAF1: Pilot qHTS (AID 504865);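 further: rhodamine fluorescence freed from ubiquitin-rhodamine substrate followed over time; top concentration of the series differs between compounds; nearly all actives have a fitted effect of over 35% in size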
# Summary of the method: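 USP1/UAF1 complex (1nM) preincubated with compound 15 min at room temperature, then Ub-Rho substrate (150nM final) added. Fluorescence read kinetically at 480/540 nm, 6 reads every 60 seconds. Buffer: 50mM HEPES pH 7.8, 0.5mM EDTA, 0.1 mg/ml BSA, 1mM TCEP, 0.01% Tween-20.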
# [5] = target: N-terminal Xaa-Pro-Lys N-methyltransferase 1 (Homo sapiens) (UniProt Q9BV86); test: Confirmatory qHTS for Inhibitors of N-terminal methyltransferase 1 (NTMT1): MTaseGlo Assay (AID 1645874); details: NTMT1 enzyme, MTase-Glo SAH luminescence; further: potency means the concentration at half of the fitted maximal effect; nearly all actives have a fitted effect of over 65% in size
# Summary of the method: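 NTMT1 (125 nM) preincubated 15 min with compound and 100 uM SAM, then 1 uM SPKRIA peptide added for 30 min at room temperature. SAH detected by MTase-Glo luminescence; normalized to no-enzyme and DMSO controls, fitted to 4-parameter Hill.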
# [6] = target: Luciferin 4-monooxygenase (Photinus pyralis) (UniProt P08659); test: Biochemical firefly luciferase enzyme assay for NPC (AID 624030);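 further: purified P. pyralis luciferase at 10 nM with luciferin and ATP substrate; series mostly up to about 59 µM; nearly all actives have a fitted effect of over 70% in size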
# Summary of the method: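 Purified P. pyralis luciferase at 10 nM in 50 mM Tris Acetate (final), luminescence read within 5 minutes of enzyme addition to compounds. Activity normalised to PTC124 versus DMSO; concentration-response curves classed by r2, magnitude and activity.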
# [7] = Confirmatory screen GU Rhodamine qHTS for Zika virus inhibitors qHTS (AID 1347157); further: potency means the concentration at half of the fitted maximal effect; nearly all actives have a fitted effect of over 70% in size
# Summary of the method: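 Noncovalent NS2B hydrophilic domain/NS3 protease complex (25 nM final) in 10 mM Tris-HCl pH 8.0, 0.01% Tween 20, preincubated 15 min with compounds (up to 114 microM), then 1.5 microM Rhodamine110 substrate. Fluorescence change over 15 min fitted to 4-parameter Hill.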
# [8] = Confirmatory screen NINDS Rhodamine qHTS for Zika virus inhibitors (AID 1347161); further: potency means the concentration at half of the fitted maximal effect; nearly all actives have a fitted effect of over 60% in size
# Summary of the method: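 Aprotinin served as in-plate control. Conditions: 25 nM linked NS2B-NS3, pH 8.0 Tris buffer, titrated compounds, 15 min preincubation and 15 min reaction with 1.5 microM Rhod110 substrate at room temperature.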
# [9] = Tertiary RLuc qRT-PCR qHTS assay for Zika virus inhibitors (AID 1347169); further: nearly all actives have a fitted effect of over 55% in size; further: potency means the concentration at half of the fitted maximal effect
# Summary of the method: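 Vero cells (1,000 per well) plated overnight at 37 degrees C, treated with compound in DMSO, then infected with recombinant ZIKV-RLuc (Cambodian) at MOI 1-2 for 48-72 hrs. Live-cell Renilla luciferase substrate added; luminescence read after 1-1.5 hrs.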
# [10] = target: Calcium and integrin-binding protein 1 (Homo sapiens) (UniProt Q99828); test: Confirmatory qHTS for Identification of Calcium Integrin Binding Protein 1 (CIB1) Competitor (AID 1508617); details: CIB1 binding competition assay, biochemical qHTS; further: potency means the concentration at half of the fitted maximal effect; nearly all actives have a fitted effect of over 65% in size
# Summary of the method: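 FP competition: CIB1-GST (1 uM final) in 5 mM HEPES pH 7.4, 125 mM NaCl, 5 mM CaCl2, 0.01% Tween20 preincubated 15 min RT with compounds (up to 114 uM), then FITC-alphaIIb peptide (100 nM), 15 min RT; Ex 480/Em 540.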
# [11] = target: Nuclear receptor subfamily 1 group I member 3 (Homo sapiens) (UniProt Q14994); test: Primary qHTS for antagonist of constitutive androstane receptor (CAR) against the NCATS DSHEA and TCM libraries (AID 1794836); further: potency means the concentration at half of the fitted maximal effect
# Summary of the method: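 HepG2-CYP2B6-hCAR cells, attached 5 h, given compounds plus CITCO agonist […], incubated 24 h at 37 C. Luciferase luminescence read, multiplexed with CellTiter-Fluor viability (Ex/Em 405/540 nm).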
# [12] = Viability counterscreen for agonist of constitutive androstane receptor (CAR) against the NCATS DSHEA and TCM libraries (AID 1794838)
# Summary of the method: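 HepG2-CYP2B6-hCAR cells (2,500/well) attached 5 h, then got compounds plus 0.75 uM PK11195 final. After 24 h at 37C, viability read by CellTiter-Fluor fluorescence (Ex/Em 405/540 nm).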
# [13] = target: Nuclear receptor subfamily 1 group I member 3 (Homo sapiens) (UniProt Q14994); test: Primary qHTS for agonist of constitutive androstane receptor (CAR) against the NCATS DSHEA and TCM libraries (AID 1794839);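 further: HepG2 cells expressing human CAR with a CYP2B6 reporter plus PK11195 antagonist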
# Summary of the method: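 HepG2-CYP2B6-hCAR cells (2,500/well) were attached for 5 h, then treated for 24 h at 37 °C with compounds plus 0.75 µM PK11195. Luciferase luminescence (ONE-Glo) was read, with CellTiter-Fluor viability (Ex/Em 405/540 nm).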
# [14] = HepG2 viability counterscreen (readout 2: ATP content) against the NCATS DSHEA and TCM libraries (AID 1794840);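 further: HepG2 cells exposed to substances for about 24 h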
# Summary of the method: (§1)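 HepG2 cells (1,000 cells/well) attached ~4 h, then treated ~24 h at 37C with substances. Protease activity read by GF-AFC (25 uM final, 30 min, Ex/Em 380/510 nm); ATP content then by CellTiter-Glo luminescence.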
# [15] = HepG2 viability counterscreen (readout 1: protease activity) against the NCATS DSHEA and TCM libraries (AID 1794841);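 further: cells exposed to compounds for about 24 h before the protease read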
# Summary of the method: as §1
# [16] = target: Cytochrome P450 3A4 (Homo sapiens) (UniProt P08684); test: qHTS for inhibitors of CYP3A4 against the NCATS DSHEA and TCM libraries (AID 1919971);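 further: inhibition lowers luminescence from luciferin made by CYP3A4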
# Summary of the method: (§2)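 Luminescent P450-Glo format: compounds preincubated 15 min with enzyme and luciferin substrate, reaction run 30-45 min after NADPH regeneration solution. Intraplate controls: ketoconazole for CYP3A4 and CYP2C19, sulfaphenazole for CYP2C9.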
# [17] = target: Cytochrome P450 2D6 (Homo sapiens) (UniProt P10635); test: qHTS for inhibitors of CYP2D6 against the NCATS DSHEA and TCM libraries (AID 1919972)
# Summary of the method: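 Luminescent P450-Glo read-out of CYP2D6 turnover of a luciferin substrate after NADPH-driven reaction of 30-45 min at room temperature. Compounds were first preincubated 15 min with enzyme at titrated concentrations; quinidine was the intraplate control.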
# [18] = target: Cytochrome P450 2C9 (Homo sapiens) (UniProt P11712); test: qHTS for inhibitors of CYP2C9 against the NCATS DSHEA and TCM libraries (AID 1919973);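 further: luminogenic pro-luciferin CYP2C9 substrate turned into luciferin with NADPH regeneration; series mostly up to about 34 µM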
# Summary of the method: as §2
# [19] = target: Cytochrome P450 2C19 (Homo sapiens) (UniProt P33261); test: qHTS for inhibitors of CYP2C19 against the NCATS DSHEA and TCM libraries (AID 1919974); details: CYP2C19 enzyme inhibition, luminescence qHTS;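 further: luminescence from luciferin released by CYP2C19 oxidation of a pro-luciferin substrate; potency means the concentration at half of the fitted maximal effect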
# Summary of the method: as §2
# [20] = KB-3-1 P-gp reporter qHTS against the NCATS DSHEA and TCM libraries (AID 1919975)
# Summary of the method: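 Parental KB-3-1 human cervical adenocarcinoma cells (500 cells/well, DMEM + 10% FBS) were treated with substances for ~72 h at 37C; viability was read by CellTiter-Glo luminescence.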
# Sequence of Cytochrome P450 3A4 (Homo sapiens) (P08684 whole entry, looked up): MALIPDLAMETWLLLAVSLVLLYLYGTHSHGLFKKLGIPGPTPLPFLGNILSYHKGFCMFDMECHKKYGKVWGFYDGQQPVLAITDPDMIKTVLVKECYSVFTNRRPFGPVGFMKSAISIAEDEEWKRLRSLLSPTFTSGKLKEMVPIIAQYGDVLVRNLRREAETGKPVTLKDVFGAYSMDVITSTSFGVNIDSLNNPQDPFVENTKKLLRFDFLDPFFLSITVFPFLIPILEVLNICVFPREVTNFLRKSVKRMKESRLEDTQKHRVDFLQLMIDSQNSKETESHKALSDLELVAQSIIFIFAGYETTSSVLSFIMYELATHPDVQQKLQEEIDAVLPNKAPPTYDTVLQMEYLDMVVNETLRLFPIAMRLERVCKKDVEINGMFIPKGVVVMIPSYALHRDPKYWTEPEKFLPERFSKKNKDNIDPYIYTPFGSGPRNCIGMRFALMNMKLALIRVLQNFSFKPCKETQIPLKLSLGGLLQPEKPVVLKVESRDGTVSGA
# Sequence of Ubiquitin carboxyl-terminal hydrolase 1 (Homo sapiens) (O94782 whole entry, looked up): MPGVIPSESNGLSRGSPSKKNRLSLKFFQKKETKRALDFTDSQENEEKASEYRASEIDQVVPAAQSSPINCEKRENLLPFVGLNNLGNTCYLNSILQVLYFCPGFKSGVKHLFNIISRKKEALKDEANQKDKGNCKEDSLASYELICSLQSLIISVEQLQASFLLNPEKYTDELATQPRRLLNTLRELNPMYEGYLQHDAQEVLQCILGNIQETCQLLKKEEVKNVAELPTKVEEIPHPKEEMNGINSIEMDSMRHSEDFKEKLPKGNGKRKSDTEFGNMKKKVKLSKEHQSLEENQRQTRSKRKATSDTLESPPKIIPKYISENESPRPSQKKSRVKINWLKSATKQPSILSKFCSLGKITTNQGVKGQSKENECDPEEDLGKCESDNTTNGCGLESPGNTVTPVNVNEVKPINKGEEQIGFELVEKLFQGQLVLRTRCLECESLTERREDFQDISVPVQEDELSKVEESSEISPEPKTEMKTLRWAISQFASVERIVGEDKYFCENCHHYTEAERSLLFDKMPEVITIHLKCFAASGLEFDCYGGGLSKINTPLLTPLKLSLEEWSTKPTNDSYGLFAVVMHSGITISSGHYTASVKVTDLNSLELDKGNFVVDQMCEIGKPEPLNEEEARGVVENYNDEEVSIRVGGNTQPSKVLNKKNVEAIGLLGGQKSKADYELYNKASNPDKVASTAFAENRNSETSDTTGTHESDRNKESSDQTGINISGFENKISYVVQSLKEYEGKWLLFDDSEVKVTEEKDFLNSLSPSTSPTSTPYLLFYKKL
# Sequence of Nuclear receptor subfamily 1 group I member 3 (Homo sapiens) (Q14994 whole entry, looked up): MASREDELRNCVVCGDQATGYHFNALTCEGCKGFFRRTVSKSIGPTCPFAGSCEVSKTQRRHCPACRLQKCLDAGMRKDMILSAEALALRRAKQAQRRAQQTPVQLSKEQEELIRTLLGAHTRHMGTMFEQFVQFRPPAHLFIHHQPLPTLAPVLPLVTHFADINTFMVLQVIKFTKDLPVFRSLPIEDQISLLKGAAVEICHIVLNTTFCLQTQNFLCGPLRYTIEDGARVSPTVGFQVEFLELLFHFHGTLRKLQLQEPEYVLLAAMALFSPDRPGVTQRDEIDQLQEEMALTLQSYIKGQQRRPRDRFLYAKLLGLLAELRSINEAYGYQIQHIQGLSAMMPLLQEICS
# Sequence of Calcium and integrin-binding protein 1 (Homo sapiens) (Q99828 whole entry, looked up): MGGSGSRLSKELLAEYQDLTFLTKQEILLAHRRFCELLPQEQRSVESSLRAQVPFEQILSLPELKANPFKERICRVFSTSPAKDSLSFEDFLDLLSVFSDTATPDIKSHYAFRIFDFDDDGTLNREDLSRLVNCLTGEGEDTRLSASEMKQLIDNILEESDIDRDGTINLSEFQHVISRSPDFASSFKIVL
# Sequence of Cytochrome P450 2C19 (Homo sapiens) (P33261 whole entry, looked up): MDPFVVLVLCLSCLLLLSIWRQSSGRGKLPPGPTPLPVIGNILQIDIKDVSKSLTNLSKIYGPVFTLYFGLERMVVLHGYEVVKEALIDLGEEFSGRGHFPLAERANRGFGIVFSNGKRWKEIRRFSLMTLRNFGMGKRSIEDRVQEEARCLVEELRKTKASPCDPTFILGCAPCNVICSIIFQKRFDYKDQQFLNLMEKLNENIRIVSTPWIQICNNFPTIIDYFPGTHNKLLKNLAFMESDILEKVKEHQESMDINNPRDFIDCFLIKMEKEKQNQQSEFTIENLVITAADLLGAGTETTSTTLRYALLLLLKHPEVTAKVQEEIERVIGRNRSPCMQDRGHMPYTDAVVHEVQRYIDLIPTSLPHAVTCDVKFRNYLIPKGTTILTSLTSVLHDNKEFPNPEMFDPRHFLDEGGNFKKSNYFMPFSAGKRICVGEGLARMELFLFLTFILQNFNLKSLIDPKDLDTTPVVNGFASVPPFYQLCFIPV
# Sequence of Cytochrome P450 2C9 (Homo sapiens) (P11712 whole entry, looked up): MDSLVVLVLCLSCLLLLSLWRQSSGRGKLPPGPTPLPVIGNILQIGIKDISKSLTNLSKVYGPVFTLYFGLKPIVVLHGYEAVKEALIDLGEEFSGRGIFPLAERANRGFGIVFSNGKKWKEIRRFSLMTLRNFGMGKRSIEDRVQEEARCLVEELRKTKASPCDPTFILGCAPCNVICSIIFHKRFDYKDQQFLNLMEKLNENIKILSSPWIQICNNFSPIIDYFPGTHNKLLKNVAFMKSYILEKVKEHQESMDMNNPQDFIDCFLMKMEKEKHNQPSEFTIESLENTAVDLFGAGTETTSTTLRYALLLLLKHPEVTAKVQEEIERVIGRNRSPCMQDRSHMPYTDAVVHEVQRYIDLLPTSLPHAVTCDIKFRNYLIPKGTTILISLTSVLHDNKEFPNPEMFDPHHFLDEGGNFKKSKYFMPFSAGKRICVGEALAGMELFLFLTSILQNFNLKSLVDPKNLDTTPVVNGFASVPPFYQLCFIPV
# Sequence of Luciferin 4-monooxygenase (Photinus pyralis) (P08659 whole entry, looked up): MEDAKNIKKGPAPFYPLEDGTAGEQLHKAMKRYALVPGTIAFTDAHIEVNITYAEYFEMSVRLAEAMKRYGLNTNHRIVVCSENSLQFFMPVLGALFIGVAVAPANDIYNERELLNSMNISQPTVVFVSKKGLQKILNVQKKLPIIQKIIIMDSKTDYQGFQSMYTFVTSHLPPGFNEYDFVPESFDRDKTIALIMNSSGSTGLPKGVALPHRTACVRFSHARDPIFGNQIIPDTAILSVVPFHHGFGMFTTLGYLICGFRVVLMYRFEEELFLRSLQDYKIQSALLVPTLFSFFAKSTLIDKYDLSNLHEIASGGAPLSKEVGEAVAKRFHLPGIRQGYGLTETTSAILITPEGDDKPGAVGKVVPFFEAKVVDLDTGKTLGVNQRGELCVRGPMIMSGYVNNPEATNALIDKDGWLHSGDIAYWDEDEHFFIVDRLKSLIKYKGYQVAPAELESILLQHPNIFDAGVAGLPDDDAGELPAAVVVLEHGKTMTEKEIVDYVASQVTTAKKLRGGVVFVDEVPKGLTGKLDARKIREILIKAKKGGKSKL
# Sequence of Cytochrome P450 2D6 (Homo sapiens) (P10635 whole entry, looked up): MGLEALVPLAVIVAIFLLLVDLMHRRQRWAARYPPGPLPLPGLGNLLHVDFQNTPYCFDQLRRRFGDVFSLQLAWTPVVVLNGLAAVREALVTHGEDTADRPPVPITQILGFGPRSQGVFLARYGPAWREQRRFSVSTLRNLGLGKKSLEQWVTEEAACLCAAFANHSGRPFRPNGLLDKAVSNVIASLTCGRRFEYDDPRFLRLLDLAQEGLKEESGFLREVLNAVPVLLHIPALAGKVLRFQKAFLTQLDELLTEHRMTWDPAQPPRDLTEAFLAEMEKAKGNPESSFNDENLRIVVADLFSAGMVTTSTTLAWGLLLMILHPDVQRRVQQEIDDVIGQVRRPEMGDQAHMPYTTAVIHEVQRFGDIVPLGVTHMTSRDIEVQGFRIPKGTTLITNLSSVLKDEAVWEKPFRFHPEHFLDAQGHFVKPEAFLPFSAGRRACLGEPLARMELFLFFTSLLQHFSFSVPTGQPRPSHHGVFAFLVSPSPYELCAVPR
# Sequence of N-terminal Xaa-Pro-Lys N-methyltransferase 1 (Homo sapiens) (Q9BV86 whole entry, looked up): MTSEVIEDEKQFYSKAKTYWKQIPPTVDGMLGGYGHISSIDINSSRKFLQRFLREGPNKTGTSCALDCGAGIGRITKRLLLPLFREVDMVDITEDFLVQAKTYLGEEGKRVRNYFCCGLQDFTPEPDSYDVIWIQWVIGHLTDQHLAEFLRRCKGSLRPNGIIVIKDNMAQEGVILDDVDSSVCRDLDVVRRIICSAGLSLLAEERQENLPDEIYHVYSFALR
structure (smiles),measurement,setting,value
CN1CCc2cc3c(cc2C1C1OC(=O)c2c1ccc1c2OCO1)OCO3 (stereo not drawn),Potency,[1],inactive
CC1CCCC(=O)CCC/C=C/c2cc(O)cc(O)c2C(=O)O1 (stereo not drawn),Potency,[1],inactive
same,Potency,[2],inactive
same,outcome,[3],inactive
same,Potency,[4],inactive
same,Potency,[5],15.8 µM (active)
O=C(CC1NCCC[C@H]1O)Cn1cnc2cc(Br)c(Cl)cc2c1=O (stereo partly drawn),Potency,[6],inactive
CNc1ccc2oc(C[C@H]3O[C@@]4(CC[C@H]3C)O[C@H](C(C)C(=O)c3ccc[nH]3)[C@H](C)C[C@H]4C)nc2c1C(=O)O (stereo partly drawn),Potency,[7],13.9 µM (active)
same,Potency,[8],31.2 µM (active)
same,Potency,[9],0.658 µM (active)
C=C1[C@@H](C)[C@H]2[C@H](Cc3ccccc3)NC(=O)[C@]23OC(=O)/C=C/C(=O)CCC[C@@H](C)C/C=C/[C@H]3[C@@H]1O,Potency,[10],10 µM (active)
C=C(CO)C(=O)O[C@H]1CC(=C)[C@@H]2C[C@H](O)C(=C)[C@@H]2[C@H]2OC(=O)C(=C)[C@@H]21,Potency,[11],22.4 µM (active)
same,outcome,[12],inactive
same,outcome,[13],inactive
same,outcome,[14],inactive
same,outcome,[15],inactive
same,outcome,[16],inactive
same,outcome,[17],inactive
same,outcome,[18],inactive
same,Potency,[19],2.24 µM (active)
same,outcome,[20],inactive
C=CCN1CCC2(C)c3cc(O)ccc3C[C@H]1[C@H]2C,Potency,[4],inactive
same,Potency,[9],inactive
